SMILES strings stand for the structures. Several values for one entry are separate records, joined by “and”; a condition that tells them apart may be missing. Equal values may be shown once. Activity calls are given as the source filed them. The call rests on the fitted dose curve.

This test deals with 4'-phosphopantetheinyl transferase Sfp (Bacillus subtilis (strain 168)) (UniProt P39135). In words: qHTS Assay for Inhibitors of Bacillus subtilis Sfp phosphopantetheinyl transferase (PPTase): Label Free Assay for SAR. As to conditions: purified Sfp with carrier protein, gel densitometry, 30 min. The text has this: The covalent attachment of a phosphopantetheinyl (4'-PP) arm to a variety of synthases and other proteins is a key posttranslational protein modification. The 4'-PP is installed on the proteins post-translationally from coenzyme A (CoA) on a conserved serine residue by action of phosphopantetheinyl transferase (PPTase) enzymes. Phosphopantetheinylation is essential for synthase activity, and removal of the PPTase gene precludes natural product synthesis in microorganisms, or in the case of fatty acid biosynthesis, renders the organism unviable. PPTase enzymes belong to a distinct structural superfamily. Within bacteria, these enzymes are grouped into two classes based upon primary structure, the AcpS-Type and Sfp-Type PPTases.
Sfp-type PPTases, corresponding to an activator of surfactin production in Bacillus subtilis, are responsible for modifying type I polyketide and nonribosomal peptide synthases of prokaryotes. Sfp-type PPTases are responsible for the activation of a variety of pathogen-associated virulence factors. Among these compounds are toxins such as mycolactone from Mycobacterium ulcerans, siderophores such as vibriobactin from Vibrio cholerae or mycobactin from Mycobacterium tuberculosis, as well as the mycolic acids which form the waxy cell wall of Mycobacteria. The biosyntheses of these natural products are considered attractive targets for drug design.
In search of small molecule Sfp-PPTase inhibitors, a fluorescence quenching assay was developed for detection of Bacillus subtilis Sfp-PPTase enzymatic activity in a miniaturized high-throughput format. The consensus ybbr acceptor peptide […] was N-terminally labeled with Black Hole Quencher-2 (BHQ-2) and used in combination with rhodamine-labeled coenzyme A as a co-substrate.
This project seeks to identify inhibitors of Sfp phosphopantetheinyl transferase. The primary and secondary screens both utilized a rhodamine-modified CoA substrate. This experiment sought to confirm compound activity in a biochemical assay using the natural nucleotide substrate in conjunction with a whole-protein acceptor. We employed polyacrylamide gel electrophoresis in the presence of modest urea concentrations to achieve a conformationally sensitive separation of the apo- and holo- states of the acyl carrier protein (ACP) from E. coli [Rock, 1981, Cronan 1982]. Under conditions of limiting Sfp concentrations, quantitative determinations of enzyme activity can be made from images of the gels after treatment with an appropriately sensitive protein stain.
NIH Chemical Genomics Center [NCGC]
NIH Molecular Libraries Probe Centers Network [MLPCN]
Assay Submitter (PI): Michale Burkart, University of California, San Diego
Preparation of apo-ACP substrate.
A derivative of the AcpP locus from E. coli K12 containing a C-terminal fusion to a hexahistidine tag is expressed and purified from E.coli BL21(DE3) following standard procedures, (27) providing a mixture of the apo- and holo- forms of ACP in a ratio 3:2; as judged by UREA-PAGE. The resulting mixture (10 mg/ml) is reduced overnight in PBS buffer containing 10 mM DTT, and excess reducing agent removed by passage over a PD6 desalting column (Bio-Rad Laboratories, Hercules, CA). The sample is immediately pooled with an equal volume of activated thiol sepharose 4B (cat #17-0640-01, GE Healthcare, Piscataway, NJ) prepared according to the manufacturers recommendations; and the slurry agitated gently overnight at 4 deg C. The slurry was decanted into a disposable chromatography column and washed with 3 volumes of PBS. The filtrate and washes were pooled, concentrated, and the process iterated once to provide a solution of ACP that was >98% apo-form as judged by conformationally sensitive UREA-PAGE.
Label-free gel assay for phosphopantetheinylation.
Test compound (0.5 ul) dissolved in DMSO was added to 1.33 X enzyme solution (15 ul) containing 66 nM Sfp, 66 mM HEPES*Na pH 7.6, 13.3 mM MgCl2, 0.0133% NP40, and 1.33 mg/ml BSA. […]
`CN(C)c1ccc(C(=S)N2CCN(Cc3ccccc3)CC2)cc1`: the Potency is 27.8 µM (active).
The same measure, in the same setting: for `C(=C1\Nn2c(COc3ccccc3)nnc2S1)/c1ccccc1` the value was 27.8 µM (active).
`CCc1c(C)sc(NC(=O)C2CCCCC2C(=O)O)c1C(N)=O` (configuration not stated): the outcome was inactive.
In the case of `O=C(Nc1nnc(COc2ccc(Cl)cc2)s1)c1cccs1`, the Potency was 250 µM (active).
Regarding `O=C(Nc1nnc(COc2ccc(Cl)cc2)s1)c1ccco1`, the Potency was 9.26 µM (active).
For the compound `COc1ccc(N2CCN(C(=S)Nc3cc(C)ccn3)CC2)cc1`, the Potency was 83.3 µM (active).
As for `S=C(Nc1ccccn1)c1ccccn1`, the call was inactive.
Consider `CCOC(=O)c1c(-c2ccc(C)o2)csc1NC(=O)CSc1nnnn1-c1ccccc1`, for which the Potency is 27.8 µM (active).
`Cc1ccnc(NC(=S)N2CCN(c3ccc(Br)cc3)CC2)c1`: the Potency is 83.3 µM (active).
As to `CCOC(=O)c1cc(-c2ccccc2)sc1NC(=O)c1ccc(OC)cc1`, the compound was classed as inactive.
On to `Cc1ccnc(NC(=S)N2CCN(c3cccc(C(F)(F)F)c3)CC2)c1`, for which the Potency was 83.3 µM (active) and 3.09 µM (active).
As to `CC(C)(C)Cc1nnc(NC(=O)CSc2ccccc2)s1`, the compound was classed as inactive.

Values taken from PubChem BioAssay AID602392 (National Center for Advancing Translational Sciences (NCATS), 2012).
